Measured values reported in article PMC7862700, “An all-to-all approach to the identification of sequence-specific readers for epigenetic DNA modifications on cytosine”.

Experiments:
Experiment in all cases: DAPPL (digital affinity profiling via proximity ligation, sequencing); 10 mM Tris-HCl pH 7.5, 50 mM NaCl, 1 mM DTT, 4% glycerol, room temperature, 30 min; GST-TFs on glutathione beads, 16-mer random dsDNA library, 0.1% formaldehyde crosslink after washing; high values mean tight binding
FLI1 = molecular target: T1, FLI1 (Homo sapiens, UniProt Q01543 1-452); conditions: protein: recombinant; tags: N-terminal GST; dsDNA, one strand shown
T1 sequence: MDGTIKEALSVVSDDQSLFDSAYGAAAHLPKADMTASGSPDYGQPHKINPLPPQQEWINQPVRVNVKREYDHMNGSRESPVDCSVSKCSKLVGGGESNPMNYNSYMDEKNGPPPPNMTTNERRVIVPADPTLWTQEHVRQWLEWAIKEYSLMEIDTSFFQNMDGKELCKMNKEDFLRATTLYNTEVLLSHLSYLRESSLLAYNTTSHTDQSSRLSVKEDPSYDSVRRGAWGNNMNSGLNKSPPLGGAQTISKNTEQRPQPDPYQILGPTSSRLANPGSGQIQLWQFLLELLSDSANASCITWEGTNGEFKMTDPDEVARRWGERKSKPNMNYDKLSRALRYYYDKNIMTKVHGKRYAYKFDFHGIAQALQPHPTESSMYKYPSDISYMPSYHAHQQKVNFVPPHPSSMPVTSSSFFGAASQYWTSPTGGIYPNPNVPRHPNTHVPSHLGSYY
How it was run: (§1)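 In yeast, human transcription factors were expressed with a GST fusion, then pulled down on glutathione beads and given DNA barcodes. Pooled with a tag-only sample, they were exposed to 200 nmole of a 16-mer random double-stranded DNA library (Tris/NaCl/DTT/glycerol buffer, room temperature, 30 min), washed, crosslinked with 0.1% formaldehyde, proximity-ligated using BsaI/T4 ligase for 1 h at 37 °C, PCR-amplified and read on an Illumina NextSeq500. Each hexamer's frequency of reads for a factor, divided by the matching frequency for the tag-only sample, gives the binding signal.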

ELK1 = molecular target: T2, ELK1 (Homo sapiens, UniProt P19419 1-428); conditions: protein: recombinant; tags: N-terminal GST; dsDNA, one strand shown
T2 sequence: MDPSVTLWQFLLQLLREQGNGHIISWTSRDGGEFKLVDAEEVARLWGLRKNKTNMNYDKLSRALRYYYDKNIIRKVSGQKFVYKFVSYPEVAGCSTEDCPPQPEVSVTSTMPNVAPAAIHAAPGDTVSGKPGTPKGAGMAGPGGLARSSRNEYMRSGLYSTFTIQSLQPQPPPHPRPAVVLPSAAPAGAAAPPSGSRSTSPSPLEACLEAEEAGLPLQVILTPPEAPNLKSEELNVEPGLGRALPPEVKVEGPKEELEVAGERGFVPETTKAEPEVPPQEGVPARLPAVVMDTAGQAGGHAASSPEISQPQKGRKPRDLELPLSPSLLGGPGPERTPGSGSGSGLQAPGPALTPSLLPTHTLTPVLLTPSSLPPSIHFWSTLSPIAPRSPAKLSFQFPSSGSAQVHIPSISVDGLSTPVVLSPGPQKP
How it was run: as §1

GABPA = molecular target: T3, GABPA (Homo sapiens, UniProt Q06546 1-454); conditions: protein: recombinant; tags: N-terminal GST; dsDNA, one strand shown
T3 sequence: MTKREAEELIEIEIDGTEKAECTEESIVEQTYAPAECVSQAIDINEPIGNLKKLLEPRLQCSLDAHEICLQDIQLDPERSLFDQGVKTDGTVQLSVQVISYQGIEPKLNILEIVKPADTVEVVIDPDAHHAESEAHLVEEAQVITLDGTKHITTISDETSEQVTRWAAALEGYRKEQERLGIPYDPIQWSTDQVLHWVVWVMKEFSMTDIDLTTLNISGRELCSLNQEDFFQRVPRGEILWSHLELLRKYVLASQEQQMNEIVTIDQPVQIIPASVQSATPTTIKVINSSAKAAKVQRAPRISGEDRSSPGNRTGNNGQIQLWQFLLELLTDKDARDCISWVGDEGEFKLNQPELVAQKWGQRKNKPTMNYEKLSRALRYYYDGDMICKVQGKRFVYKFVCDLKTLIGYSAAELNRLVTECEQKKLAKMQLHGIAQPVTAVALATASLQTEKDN
How it was run: as §1

ERG = molecular target: T4, ERG (Homo sapiens, UniProt P11308 1-479); conditions: protein: recombinant; tags: N-terminal GST; dsDNA, one strand shown
T4 sequence: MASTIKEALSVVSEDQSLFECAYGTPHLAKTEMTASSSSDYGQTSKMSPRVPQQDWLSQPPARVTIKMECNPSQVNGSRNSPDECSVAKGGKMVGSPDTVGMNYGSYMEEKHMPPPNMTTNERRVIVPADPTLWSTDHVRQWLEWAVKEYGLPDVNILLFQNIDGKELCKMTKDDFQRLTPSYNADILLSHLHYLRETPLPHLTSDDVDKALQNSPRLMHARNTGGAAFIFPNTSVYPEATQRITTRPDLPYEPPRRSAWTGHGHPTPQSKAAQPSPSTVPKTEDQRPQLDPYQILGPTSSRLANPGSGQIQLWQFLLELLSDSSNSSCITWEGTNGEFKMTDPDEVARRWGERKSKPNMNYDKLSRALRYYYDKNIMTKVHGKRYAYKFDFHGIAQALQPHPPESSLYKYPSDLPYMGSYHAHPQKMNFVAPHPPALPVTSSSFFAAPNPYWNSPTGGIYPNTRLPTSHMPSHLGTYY
How it was run: as §1

ELF1 = ELF1 (Homo sapiens, UniProt P32519 1-619); conditions: protein: recombinant; tags: N-terminal GST; dsDNA, one strand shown
How it was run: as §1

EHF = molecular target: T5, EHF (Homo sapiens, UniProt Q9NZC4 1-300); conditions: protein: recombinant; tags: N-terminal GST; dsDNA, one strand shown
T5 sequence: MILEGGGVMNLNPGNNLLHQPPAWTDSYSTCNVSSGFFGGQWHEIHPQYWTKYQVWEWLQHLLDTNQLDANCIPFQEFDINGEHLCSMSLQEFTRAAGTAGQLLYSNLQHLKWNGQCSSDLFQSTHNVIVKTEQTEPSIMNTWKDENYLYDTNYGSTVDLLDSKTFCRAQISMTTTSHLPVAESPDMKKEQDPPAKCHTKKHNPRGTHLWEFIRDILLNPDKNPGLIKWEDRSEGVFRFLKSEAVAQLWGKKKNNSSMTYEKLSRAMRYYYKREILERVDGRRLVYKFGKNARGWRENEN
How it was run: as §1

SPI1 = SPI1 (Homo sapiens, UniProt P17947 1-270); conditions: protein: recombinant; tags: N-terminal GST; dsDNA, one strand shown
How it was run: as §1

SPIB = SPIB (Homo sapiens, UniProt Q01892 1-262); conditions: protein: recombinant; tags: N-terminal GST; dsDNA, one strand shown
How it was run: as §1

ELK3 = molecular target: T6, ELK3 (Homo sapiens, UniProt P41970 1-407); conditions: protein: recombinant; tags: N-terminal GST; dsDNA, one strand shown
T6 sequence: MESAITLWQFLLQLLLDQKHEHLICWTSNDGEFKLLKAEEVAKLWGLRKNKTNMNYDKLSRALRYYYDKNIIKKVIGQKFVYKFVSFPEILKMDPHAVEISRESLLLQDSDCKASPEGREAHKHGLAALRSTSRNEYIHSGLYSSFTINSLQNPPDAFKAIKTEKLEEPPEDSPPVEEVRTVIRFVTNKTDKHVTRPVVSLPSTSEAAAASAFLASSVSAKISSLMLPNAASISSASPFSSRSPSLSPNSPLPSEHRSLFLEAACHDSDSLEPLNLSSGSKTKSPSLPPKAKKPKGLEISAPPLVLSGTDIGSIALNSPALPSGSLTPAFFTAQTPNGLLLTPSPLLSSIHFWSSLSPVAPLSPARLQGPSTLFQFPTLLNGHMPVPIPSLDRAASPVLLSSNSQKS
How it was run: as §1

FEV = molecular target: T7, FEV (Homo sapiens, UniProt Q99581 1-238); conditions: protein: recombinant; tags: N-terminal GST; dsDNA, one strand shown
T7 sequence: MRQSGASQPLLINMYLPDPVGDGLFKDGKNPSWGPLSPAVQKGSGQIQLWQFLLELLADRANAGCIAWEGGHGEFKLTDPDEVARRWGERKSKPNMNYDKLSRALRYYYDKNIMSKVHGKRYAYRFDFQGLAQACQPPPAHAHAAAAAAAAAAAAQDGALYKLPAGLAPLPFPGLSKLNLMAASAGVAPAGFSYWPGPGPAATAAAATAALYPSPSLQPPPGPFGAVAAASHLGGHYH
How it was run: as §1

ETV5 = ETV5 (Homo sapiens, UniProt P41161 1-510); conditions: protein: recombinant; tags: N-terminal GST; dsDNA, one strand shown
How it was run: as §1

HSF1 = HSF1 (Homo sapiens, UniProt Q00613 1-529); conditions: protein: recombinant; tags: N-terminal GST; chain copies: 3; dsDNA, one strand shown
How it was run: as §1

SPIC = molecular target: T8, SPIC (Homo sapiens, UniProt Q8N5J4 1-248); conditions: protein: recombinant; tags: N-terminal GST; dsDNA, one strand shown
T8 sequence: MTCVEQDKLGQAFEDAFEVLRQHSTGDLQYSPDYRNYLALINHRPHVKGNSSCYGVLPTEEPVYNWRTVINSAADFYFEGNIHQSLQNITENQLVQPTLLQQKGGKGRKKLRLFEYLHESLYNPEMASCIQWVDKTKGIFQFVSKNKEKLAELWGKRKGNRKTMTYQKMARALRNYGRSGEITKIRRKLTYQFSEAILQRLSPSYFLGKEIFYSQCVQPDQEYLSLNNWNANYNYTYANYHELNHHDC
How it was run: as §1

ELF4 = ELF4 (Homo sapiens, UniProt Q99607 1-663); conditions: protein: recombinant; tags: N-terminal GST; dsDNA, one strand shown
How it was run: as §1

ELK4 = molecular target: T9, ELK4 (Homo sapiens, UniProt P28324-2 1-405); conditions: protein: recombinant; tags: N-terminal GST; dsDNA, one strand shown
T9 sequence: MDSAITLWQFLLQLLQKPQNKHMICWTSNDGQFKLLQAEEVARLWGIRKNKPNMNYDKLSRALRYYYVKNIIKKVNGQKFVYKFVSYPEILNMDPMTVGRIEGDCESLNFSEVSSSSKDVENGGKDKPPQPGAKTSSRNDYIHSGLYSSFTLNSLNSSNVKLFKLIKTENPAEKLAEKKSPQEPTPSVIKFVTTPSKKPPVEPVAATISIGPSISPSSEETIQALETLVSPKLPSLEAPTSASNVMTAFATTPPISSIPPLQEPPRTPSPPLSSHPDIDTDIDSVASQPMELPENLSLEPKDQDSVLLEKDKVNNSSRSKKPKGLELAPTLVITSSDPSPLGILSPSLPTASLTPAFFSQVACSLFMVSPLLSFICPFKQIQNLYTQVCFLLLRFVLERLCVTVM
How it was run: as §1

ETV2 = molecular target: T10, ETV2 (Homo sapiens, UniProt O00321 1-342); conditions: protein: recombinant; tags: N-terminal GST; dsDNA, one strand shown
T10 sequence: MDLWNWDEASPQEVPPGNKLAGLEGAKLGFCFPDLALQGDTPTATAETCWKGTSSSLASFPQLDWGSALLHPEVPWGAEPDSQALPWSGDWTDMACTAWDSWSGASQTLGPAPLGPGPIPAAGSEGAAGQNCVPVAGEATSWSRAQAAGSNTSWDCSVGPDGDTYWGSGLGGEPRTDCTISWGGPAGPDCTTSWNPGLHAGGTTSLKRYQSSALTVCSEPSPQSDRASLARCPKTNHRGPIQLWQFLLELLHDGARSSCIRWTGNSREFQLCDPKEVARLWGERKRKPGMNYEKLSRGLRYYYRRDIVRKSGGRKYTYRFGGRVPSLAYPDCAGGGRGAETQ
How it was run: as §1

ELF3 = molecular target: T11, ELF3 (Homo sapiens, UniProt P78545 1-371); conditions: protein: recombinant; tags: N-terminal GST; dsDNA, one strand shown
T11 sequence: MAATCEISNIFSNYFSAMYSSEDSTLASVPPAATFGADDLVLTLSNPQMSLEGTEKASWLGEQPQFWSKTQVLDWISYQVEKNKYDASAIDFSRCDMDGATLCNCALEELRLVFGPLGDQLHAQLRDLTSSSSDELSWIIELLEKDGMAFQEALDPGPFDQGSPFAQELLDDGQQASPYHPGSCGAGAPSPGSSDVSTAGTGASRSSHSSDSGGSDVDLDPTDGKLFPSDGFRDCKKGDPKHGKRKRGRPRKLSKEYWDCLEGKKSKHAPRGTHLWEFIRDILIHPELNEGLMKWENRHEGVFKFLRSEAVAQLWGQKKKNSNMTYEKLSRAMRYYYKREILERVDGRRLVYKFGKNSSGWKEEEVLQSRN
How it was run: as §1

CRX = CRX (Homo sapiens, UniProt O43186 1-299); conditions: protein: recombinant; tags: N-terminal GST; dsDNA, one strand shown
How it was run: as §1

ETV1 = ETV1 (Homo sapiens, UniProt P50549 1-477); conditions: protein: recombinant; tags: N-terminal GST; dsDNA, one strand shown
How it was run: as §1

Chain of CRX (O43186 whole entry): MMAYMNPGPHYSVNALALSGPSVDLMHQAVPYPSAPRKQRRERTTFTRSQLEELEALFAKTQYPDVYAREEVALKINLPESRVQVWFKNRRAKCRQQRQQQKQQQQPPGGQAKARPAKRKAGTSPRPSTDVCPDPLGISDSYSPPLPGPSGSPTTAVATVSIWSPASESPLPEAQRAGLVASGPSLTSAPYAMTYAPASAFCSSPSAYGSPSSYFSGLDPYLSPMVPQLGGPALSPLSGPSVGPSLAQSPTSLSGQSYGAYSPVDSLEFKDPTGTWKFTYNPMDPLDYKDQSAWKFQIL
Chain of ELF1 (P32519 whole entry): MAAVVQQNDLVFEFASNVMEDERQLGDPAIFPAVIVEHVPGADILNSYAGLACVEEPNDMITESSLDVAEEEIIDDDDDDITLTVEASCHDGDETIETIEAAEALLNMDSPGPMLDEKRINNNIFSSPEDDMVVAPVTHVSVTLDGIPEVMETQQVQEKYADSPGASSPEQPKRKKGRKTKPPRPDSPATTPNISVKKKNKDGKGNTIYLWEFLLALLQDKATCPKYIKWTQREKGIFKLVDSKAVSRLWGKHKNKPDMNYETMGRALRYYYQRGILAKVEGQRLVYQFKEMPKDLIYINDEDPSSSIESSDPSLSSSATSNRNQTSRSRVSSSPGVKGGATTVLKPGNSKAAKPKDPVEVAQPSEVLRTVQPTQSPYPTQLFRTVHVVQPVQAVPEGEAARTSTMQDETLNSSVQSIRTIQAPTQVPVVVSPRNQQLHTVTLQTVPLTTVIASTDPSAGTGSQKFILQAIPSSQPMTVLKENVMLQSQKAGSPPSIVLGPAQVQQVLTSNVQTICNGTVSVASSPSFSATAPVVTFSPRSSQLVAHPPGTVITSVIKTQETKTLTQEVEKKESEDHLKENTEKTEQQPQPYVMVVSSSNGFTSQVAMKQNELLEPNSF
Chain of ELF4 (Q99607 whole entry): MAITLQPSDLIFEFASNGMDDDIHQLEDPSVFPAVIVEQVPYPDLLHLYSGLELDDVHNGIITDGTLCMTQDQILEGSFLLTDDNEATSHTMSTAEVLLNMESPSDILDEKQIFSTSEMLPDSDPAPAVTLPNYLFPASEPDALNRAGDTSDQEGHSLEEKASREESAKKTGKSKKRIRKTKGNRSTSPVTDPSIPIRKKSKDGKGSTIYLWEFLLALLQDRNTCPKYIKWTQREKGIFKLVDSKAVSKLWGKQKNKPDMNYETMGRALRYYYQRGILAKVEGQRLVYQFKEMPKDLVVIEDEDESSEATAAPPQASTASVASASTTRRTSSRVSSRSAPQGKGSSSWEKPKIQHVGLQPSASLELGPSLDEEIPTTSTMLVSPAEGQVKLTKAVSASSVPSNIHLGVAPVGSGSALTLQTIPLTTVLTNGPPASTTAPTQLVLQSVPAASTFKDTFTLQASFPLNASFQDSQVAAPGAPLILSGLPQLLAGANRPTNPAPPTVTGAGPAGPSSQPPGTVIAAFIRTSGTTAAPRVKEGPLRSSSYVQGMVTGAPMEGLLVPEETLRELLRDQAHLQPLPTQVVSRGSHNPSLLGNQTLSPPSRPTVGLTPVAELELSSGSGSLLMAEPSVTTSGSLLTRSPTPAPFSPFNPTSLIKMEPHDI
Chain of SPIB (Q01892 whole entry): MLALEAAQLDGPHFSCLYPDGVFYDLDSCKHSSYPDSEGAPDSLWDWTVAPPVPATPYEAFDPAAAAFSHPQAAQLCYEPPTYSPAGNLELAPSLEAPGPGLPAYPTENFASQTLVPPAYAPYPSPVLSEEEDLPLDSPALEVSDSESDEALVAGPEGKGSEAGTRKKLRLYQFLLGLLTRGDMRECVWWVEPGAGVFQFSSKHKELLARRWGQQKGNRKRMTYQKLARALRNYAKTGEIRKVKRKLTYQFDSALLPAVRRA
Chain of ETV1 (P50549 whole entry): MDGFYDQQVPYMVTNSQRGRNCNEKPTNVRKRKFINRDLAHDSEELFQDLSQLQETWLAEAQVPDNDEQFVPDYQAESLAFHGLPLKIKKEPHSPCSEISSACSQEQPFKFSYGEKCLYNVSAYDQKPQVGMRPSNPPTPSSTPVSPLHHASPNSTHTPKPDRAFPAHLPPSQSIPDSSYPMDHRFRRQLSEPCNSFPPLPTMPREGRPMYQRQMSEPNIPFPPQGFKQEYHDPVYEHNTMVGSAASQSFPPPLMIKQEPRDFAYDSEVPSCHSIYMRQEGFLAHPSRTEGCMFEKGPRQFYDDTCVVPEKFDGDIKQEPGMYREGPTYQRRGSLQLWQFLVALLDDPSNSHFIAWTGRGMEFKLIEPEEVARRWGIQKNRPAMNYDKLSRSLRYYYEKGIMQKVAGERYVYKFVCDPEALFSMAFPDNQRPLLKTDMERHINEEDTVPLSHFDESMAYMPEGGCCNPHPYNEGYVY
Chain of HSF1 (Q00613 whole entry): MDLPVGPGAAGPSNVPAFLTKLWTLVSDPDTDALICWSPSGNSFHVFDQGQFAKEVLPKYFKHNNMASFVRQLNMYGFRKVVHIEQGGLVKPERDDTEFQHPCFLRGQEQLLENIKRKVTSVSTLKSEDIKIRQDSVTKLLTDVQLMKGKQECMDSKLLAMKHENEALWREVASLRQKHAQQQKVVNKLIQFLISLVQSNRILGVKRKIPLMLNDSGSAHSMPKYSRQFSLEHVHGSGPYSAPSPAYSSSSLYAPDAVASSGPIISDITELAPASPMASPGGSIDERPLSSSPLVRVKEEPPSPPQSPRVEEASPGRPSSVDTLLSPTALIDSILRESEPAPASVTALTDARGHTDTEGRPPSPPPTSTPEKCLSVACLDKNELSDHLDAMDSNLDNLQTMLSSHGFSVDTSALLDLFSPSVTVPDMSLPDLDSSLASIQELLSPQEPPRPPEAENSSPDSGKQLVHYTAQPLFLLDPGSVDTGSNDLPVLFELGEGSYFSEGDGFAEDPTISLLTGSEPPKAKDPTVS
Chain of ETV5 (P41161 whole entry): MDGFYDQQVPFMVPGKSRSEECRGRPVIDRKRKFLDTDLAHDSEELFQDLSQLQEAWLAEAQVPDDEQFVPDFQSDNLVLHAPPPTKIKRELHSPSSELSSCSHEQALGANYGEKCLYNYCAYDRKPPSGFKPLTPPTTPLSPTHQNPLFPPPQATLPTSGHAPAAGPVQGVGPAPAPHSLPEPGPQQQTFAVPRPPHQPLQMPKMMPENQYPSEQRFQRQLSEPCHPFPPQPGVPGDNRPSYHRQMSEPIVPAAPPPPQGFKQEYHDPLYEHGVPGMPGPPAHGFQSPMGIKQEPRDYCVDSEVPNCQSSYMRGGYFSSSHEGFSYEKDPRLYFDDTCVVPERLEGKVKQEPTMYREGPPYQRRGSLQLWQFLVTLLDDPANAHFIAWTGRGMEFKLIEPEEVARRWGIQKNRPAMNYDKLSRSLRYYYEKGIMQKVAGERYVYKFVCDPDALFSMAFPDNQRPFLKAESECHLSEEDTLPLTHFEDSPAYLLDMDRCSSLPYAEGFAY

Sequence: TGCCTC
- binding signal (FLI1): 1.39 fold enrichment (6-mer frequency, TF over GST control)
- binding signal (ELK1): 1.31 fold enrichment (6-mer frequency, TF over GST control)
- binding signal (GABPA): 1.36 fold enrichment (6-mer frequency, TF over GST control)
- binding signal (ERG): 1.35 fold enrichment (6-mer frequency, TF over GST control)
- binding signal (ELF1): 1.31 fold enrichment (6-mer frequency, TF over GST control)
- binding signal (EHF): 1.26 fold enrichment (6-mer frequency, TF over GST control)
- binding signal (SPI1): 1.39 fold enrichment (6-mer frequency, TF over GST control)
- binding signal (SPIB): 1.4 fold enrichment (6-mer frequency, TF over GST control)
- binding signal (ELK3): 1.27 fold enrichment (6-mer frequency, TF over GST control)
- binding signal (FEV): 1.32 fold enrichment (6-mer frequency, TF over GST control)
- binding signal (ETV5): 1.37 fold enrichment (6-mer frequency, TF over GST control)
- binding signal (HSF1): 1.14 fold enrichment (6-mer frequency, TF over GST control)
- binding signal (SPIC): 1.4 fold enrichment (6-mer frequency, TF over GST control)
- binding signal (ELF4): 1.34 fold enrichment (6-mer frequency, TF over GST control)
- binding signal (ELK4): 1.28 fold enrichment (6-mer frequency, TF over GST control)
- binding signal (ETV2): 1.3 fold enrichment (6-mer frequency, TF over GST control)
- binding signal (ELF3): 1.52 fold enrichment (6-mer frequency, TF over GST control)
- binding signal (CRX): 1.06 fold enrichment (6-mer frequency, TF over GST control)
- binding signal (ETV1): 1.24 fold enrichment (6-mer frequency, TF over GST control)
